This is an account of results in PubChem BioAssay (EPA / NIEHS).

The target in test [1] is human RAR-related Orphan Receptor gamma (RORg), RORC (gene 6097) (UniProt P51449). Description: ATG_RORg_TRANS: Attagene TRANS-FACTORIAL HepG2 Assay for human RAR-related Orphan Receptor gamma (RORg) (AID 2283011; active means hit-call score of the fitted dose curve at least 0.9, where 1 is the maximum). In outline: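 Readout: reporter transcript induction (RT-PCR, fluorescent primer extension, capillary electrophoresis) after 24 h compound exposure of transiently transfected HepG2 cells carrying a RORg-Gal4 chimera and GAL4-UAS reporters; DMSO served as baseline, with increasing signal fitted.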
Sequence of human RAR-related Orphan Receptor gamma (RORg), RORC (gene 6097) (P51449 whole entry, looked up, the tested form may be a part): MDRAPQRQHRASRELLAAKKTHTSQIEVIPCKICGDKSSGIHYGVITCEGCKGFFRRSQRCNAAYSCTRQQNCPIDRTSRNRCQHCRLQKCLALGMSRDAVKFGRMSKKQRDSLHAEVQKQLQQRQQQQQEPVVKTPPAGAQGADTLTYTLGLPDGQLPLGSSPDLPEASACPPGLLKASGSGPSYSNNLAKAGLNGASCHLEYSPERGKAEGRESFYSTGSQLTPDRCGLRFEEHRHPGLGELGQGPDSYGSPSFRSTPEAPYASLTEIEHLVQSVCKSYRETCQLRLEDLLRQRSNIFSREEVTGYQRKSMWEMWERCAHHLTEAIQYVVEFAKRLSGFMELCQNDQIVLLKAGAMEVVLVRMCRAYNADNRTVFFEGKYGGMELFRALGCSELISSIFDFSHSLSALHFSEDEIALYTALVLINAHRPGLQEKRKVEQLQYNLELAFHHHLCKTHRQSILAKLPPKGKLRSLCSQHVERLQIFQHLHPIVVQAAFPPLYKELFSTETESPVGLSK

Test [2] concerns the target Retinoic acid receptor RXR-alpha (Homo sapiens) (UniProt P19793). In words: ATG_RXRa_TRANS: Attagene TRANS-FACTORIAL HepG2 Assay for human Retinoid X Receptor alpha (RXRa) (AID 2283012; active means hit-call score of the fitted dose curve at least 0.9, where 1 is the maximum). In outline:
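Transient transfection of human HepG2 with multiple GAL4-UAS reporter constructs; 24 h compound exposure; total RNA isolated, reverse-transcribed, PCR-amplified, 6-FAM labelled, HpaI-cut, resolved by capillary electrophoresis. Positive-direction fit versus DMSO.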

Test [3] deals with human Retinoid X Receptor beta (RXRb), RXRB (gene 6257) (UniProt P28702). In words: ATG_RXRb_TRANS: Attagene TRANS-FACTORIAL HepG2 Assay for human Retinoid X Receptor beta (RXRb) (AID 2283013; active means hit-call score of the fitted dose curve at least 0.9, where 1 is the maximum). An outline of the steps: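 Transfect HepG2 with GAL4-UAS multi-reporter constructs (chimeric NR-Gal4, TRANS format); dose compound 24 h; isolate RNA, RT-PCR, FAM primer extension, HpaI digest; quantify by capillary electrophoresis; positive direction vs DMSO.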
Sequence of human Retinoid X Receptor beta (RXRb), RXRB (gene 6257) (P28702 whole entry, looked up, the tested form may be a part): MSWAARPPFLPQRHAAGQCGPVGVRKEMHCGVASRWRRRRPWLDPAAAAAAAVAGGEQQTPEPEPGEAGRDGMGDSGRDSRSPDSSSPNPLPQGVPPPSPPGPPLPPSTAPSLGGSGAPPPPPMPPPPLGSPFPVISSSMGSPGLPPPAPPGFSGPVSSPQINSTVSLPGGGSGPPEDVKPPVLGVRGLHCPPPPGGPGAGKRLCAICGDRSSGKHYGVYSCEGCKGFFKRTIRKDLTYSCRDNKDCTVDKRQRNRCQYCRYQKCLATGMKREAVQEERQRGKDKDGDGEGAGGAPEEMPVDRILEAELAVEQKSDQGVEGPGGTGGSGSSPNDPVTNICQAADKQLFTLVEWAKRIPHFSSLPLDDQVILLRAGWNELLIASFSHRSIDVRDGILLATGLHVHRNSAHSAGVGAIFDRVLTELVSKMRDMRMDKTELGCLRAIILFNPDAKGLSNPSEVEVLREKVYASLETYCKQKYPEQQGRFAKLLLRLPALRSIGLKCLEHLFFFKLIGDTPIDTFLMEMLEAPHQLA

Test [4] concerns the target human Thyroid Receptor alpha (THRa1), THRA (gene 7067) (UniProt P10827). In words: ATG_THRa1_TRANS: Attagene TRANS-FACTORIAL HepG2 Assay for human Thyroid Receptor alpha (THRa1) (AID 2283014; active means hit-call score of the fitted dose curve at least 0.9, where 1 is the maximum). In outline: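 HepG2 cells transiently transfected with multiplexed GAL4-UAS reporter units for exogenous chimeric THRa1-Gal4; reporter mRNA measured 24 h after dosing by RT-PCR, 6-FAM labelling, HpaI digestion and capillary electrophoresis. Gain-of-signal fitted versus DMSO baseline.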

Test [5] addresses human Vitamin D Receptor (VDR), VDR (gene 7421) (UniProt P11473). In words: ATG_VDR_TRANS: Attagene TRANS-FACTORIAL HepG2 Assay for human Vitamin D Receptor (VDR) (AID 2283022; active means hit-call score of the fitted dose curve at least 0.9, where 1 is the maximum). An outline of the steps:
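HepG2 cells were transiently transfected with multiple GAL4-UAS reporter units, so signal reflects exogenous chimeric receptor-Gal4 activity. After 24 h compound exposure, reporter mRNA was measured by RT-PCR, fluorescent labelling and capillary electrophoresis, fitted for gain of signal versus DMSO.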

Read-out in test [6]: E-selectin (Homo sapiens) (UniProt P16581)
Description: BSK_3C_Eselectin: BioMAP Diversity Plus: 3C Assay for Eselectin Biomarker Activity (AID 2283015).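 Further: cell surface E-selectin protein quantified by ELISA 24 h after dosing.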 Conditions: primary human endothelial cells (HUVEC); actives raise or lower the signal. An outline of the steps: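 Primary human umbilical vein endothelial cells (3C system) were dosed with chemical and cell-surface E-selectin measured by ELISA 24 h later. Bidirectional curve fitting used DMSO as negative control and baseline.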

Read-out in test [7]: Interleukin-1 alpha (IL1a), IL1A (gene 3552)
Description: BSK_BE3C_IL1a: BioMAP Diversity Plus: BE3C Assay for Interleukin-1 alpha (IL1a) Biomarker Activity (AID 2283016). To be noted: primary human bronchial epithelial cells; actives raise or lower the signal. In outline:
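BE3C primary human bronchial epithelium; cpd 24 h; IL-1a by ELISA; bidirectional fit vs DMSO; parallel SRB (0.1% SRB, 10% TCA fix, 560 nm) for cytotoxicity.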

Read-out in test [8]: Monocyte Chemoattractant Protein-1 (MCP1), CCL2 (gene 6347)
Description: BSK_3C_MCP1: BioMAP Diversity Plus: 3C Assay for Monocyte Chemoattractant Protein-1 (MCP1) Biomarker Activity (AID 2283017). Conditions: primary human endothelial cells (HUVEC); actives raise or lower the signal. An outline of the steps:
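Primary human umbilical vein endothelial cells (3C system) were exposed to test chemical for 24 h, after which MCP-1 was quantified by ELISA. Activity was fitted bidirectionally against DMSO as negative control and baseline.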

Read-out in test [9]: Monocyte Chemoattractant Protein-1 (MCP1), CCL2 (gene 6347)
In words: BSK_4H_MCP1: BioMAP Diversity Plus: 4H Assay for Monocyte Chemoattractant Protein-1 (MCP1) Biomarker Activity (AID 2283018). Conditions: primary human endothelial cells (HUVEC); actives raise or lower the signal. In outline: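 ELISA read-out of MCP-1 from human vascular endothelial primary cells taken at 24 hours after compound exposure. Activity was fitted in both directions relative to DMSO, which served as negative control.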

Read-out in test [10]: Human Leukocyte Antigen - DR isotype (HLADR), HLA-DRA (gene 3122)
In words: BSK_3C_HLADR: BioMAP Diversity Plus: 3C Assay for Human Leukocyte Antigen - DR isotype (HLADR) Biomarker Activity (AID 2283019). To be noted: primary human endothelial cells (HUVEC); actives raise or lower the signal. In outline: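 Primary human umbilical vein endothelial cells (3C system) were dosed with compound and cell-surface HLA-DR was quantified by ELISA at 24 h. Activity was fitted bidirectionally against DMSO as negative control and baseline.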

Read-out in test [11]: Interleukin-8 (IL8), CXCL8 (gene 3576)
Description: BSK_3C_IL8: BioMAP Diversity Plus: 3C Assay for Interleukin-8 (IL8) Biomarker Activity (AID 2283020). Conditions: primary human endothelial cells (HUVEC); actives raise or lower the signal. An outline of the steps: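 ELISA read-out of IL-8 from human umbilical vein endothelium, measured 24 h after chemical dosing. Activity is expressed relative to DMSO negative control, with both increases and decreases fitted.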

Read-out in test [12]: Monokine induced gamma interferon (MIG), CXCL9 (gene 4283)
In words: BSK_3C_MIG: BioMAP Diversity Plus: 3C Assay for Monokine induced gamma interferon (MIG) Biomarker Activity (AID 2283021). Conditions: primary human endothelial cells (HUVEC); actives raise or lower the signal. In outline: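 Read-out is ELISA detection of MIG on human umbilical vein endothelial cells, taken 24 h after dosing. Gain or loss of signal was scored relative to DMSO controls using bidirectional curve fitting.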

Test [13] in a line: BSK_3C_SRB: Viability Assessment in the BioMAP Diversity Plus: 3C Assay (AID 2283023).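 Further: fitted both ways against DMSO so a hit may be signal rise or drop.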 To be noted: primary human endothelial cells (HUVEC). In outline: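 Primary human umbilical vein endothelial cells in the 3C system were read 24 h after compound dosing. Total protein was stained with 0.1% sulforhodamine B after 10% TCA fixation and read at 560 nm, with bidirectional fitting against DMSO as baseline.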

Read-out in test [14]: Matrix Metallopeptidase 1 (MMP1), MMP1 (gene 4312)
In words: BSK_BE3C_MMP1: BioMAP Diversity Plus: BE3C Assay for Matrix Metallopeptidase 1 (MMP1) Biomarker Activity (AID 2283024). Conditions: primary human bronchial epithelial cells; actives raise or lower the signal. An outline of the steps:
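Human bronchial epithelial cells (BE3C system) exposed to compound for 24 h; MMP1 then quantified by ELISA. Activity was fitted in both directions relative to DMSO.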

Read-out in test [15]: Pselectin, SELP (gene 6403)
Description: BSK_4H_Pselectin: BioMAP Diversity Plus: 4H Assay for Pselectin Biomarker Activity (AID 2283026). Conditions: primary human endothelial cells (HUVEC); actives raise or lower the signal. An outline of the steps: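 ELISA read-out of P-selectin on human umbilical vein endothelium after 24 h of dosing. Values derive from bidirectional fitting relative to DMSO. Parallel SRB protein staining flagged overt cytotoxicity.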

The nature of test [16]: BSK_4H_SRB: Viability Assessment in the BioMAP Diversity Plus: 4H Assay (AID 2283027).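 Further: cells exposed to compound for 24 h before staining.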 Conditions: primary human endothelial cells (HUVEC). An outline of the steps:
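Human umbilical vein endothelial cells, 24 h after chemical dosing; total protein measured by 0.1% sulforhodamine B staining after 10% TCA fixation, read at 560 nm. Bidirectional fitting against DMSO.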

Test [17] can be described thus: BSK_BE3C_SRB: Viability Assessment in the BioMAP Diversity Plus: BE3C Assay (AID 2283028). Conditions: primary human bronchial epithelial cells. An outline of the steps: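 Human primary bronchial epithelial cells were exposed to test chemicals for 24 h. Total protein in parallel cultures was then measured by staining with 0.1% sulforhodamine B after 10% TCA fixation, with absorbance read at 560 nm. Activity was fitted bidirectionally against DMSO.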

Read-out in test [18]: Thrombomodulin, THBD (gene 7056)
Description: BSK_3C_Thrombomodulin: BioMAP Diversity Plus: 3C Assay for Thrombomodulin Biomarker Activity (AID 2283029). Conditions: primary human endothelial cells (HUVEC); actives raise or lower the signal. In outline: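 Read-out is ELISA of thrombomodulin on human umbilical vein endothelium 24 h after chemical dosing. Gain or loss of signal is scored relative to DMSO. Overt cytotoxicity is checked in parallel cultures by sulforhodamine B staining.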

Test [19] is described as follows: BSK_3C_Vis: BioMAP Diversity Plus: 3C Assay for Morphology Visualization (AID 2283025).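 Further: fitted both ways so gain or loss versus DMSO counts.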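 On AC50: light microscopy image of cell morphology used as background control.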 Conditions: primary human endothelial cells (HUVEC). In outline:
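Chemicals were added to primary human umbilical vein endothelium, cells were incubated 24 h, and morphology was then visualized by light microscopy. Gain or loss of signal was fitted bidirectionally relative to DMSO.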

Results filed as inconclusive are left out. Active and inactive are the calls of the source. How the source made its calls, unless noted: active means hit-call score of the fitted dose curve at least 0.9, where 1 is the maximum; inactive means score below 0.9.

Sequence of human Vitamin D Receptor (VDR), VDR (gene 7421) (P11473 whole entry, looked up, the tested form may be a part): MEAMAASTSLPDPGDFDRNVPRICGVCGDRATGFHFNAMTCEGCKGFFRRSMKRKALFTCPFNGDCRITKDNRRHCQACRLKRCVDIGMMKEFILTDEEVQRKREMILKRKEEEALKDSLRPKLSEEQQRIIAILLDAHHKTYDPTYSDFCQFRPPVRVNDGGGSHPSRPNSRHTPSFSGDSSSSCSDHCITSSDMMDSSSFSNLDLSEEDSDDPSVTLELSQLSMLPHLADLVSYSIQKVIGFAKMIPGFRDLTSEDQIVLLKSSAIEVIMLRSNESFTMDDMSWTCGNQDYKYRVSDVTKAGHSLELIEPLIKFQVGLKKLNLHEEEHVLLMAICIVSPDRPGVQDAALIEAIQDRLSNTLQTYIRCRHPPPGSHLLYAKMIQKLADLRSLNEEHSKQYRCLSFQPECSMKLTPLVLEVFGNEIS
Sequence of E-selectin (Homo sapiens) (P16581 whole entry, looked up): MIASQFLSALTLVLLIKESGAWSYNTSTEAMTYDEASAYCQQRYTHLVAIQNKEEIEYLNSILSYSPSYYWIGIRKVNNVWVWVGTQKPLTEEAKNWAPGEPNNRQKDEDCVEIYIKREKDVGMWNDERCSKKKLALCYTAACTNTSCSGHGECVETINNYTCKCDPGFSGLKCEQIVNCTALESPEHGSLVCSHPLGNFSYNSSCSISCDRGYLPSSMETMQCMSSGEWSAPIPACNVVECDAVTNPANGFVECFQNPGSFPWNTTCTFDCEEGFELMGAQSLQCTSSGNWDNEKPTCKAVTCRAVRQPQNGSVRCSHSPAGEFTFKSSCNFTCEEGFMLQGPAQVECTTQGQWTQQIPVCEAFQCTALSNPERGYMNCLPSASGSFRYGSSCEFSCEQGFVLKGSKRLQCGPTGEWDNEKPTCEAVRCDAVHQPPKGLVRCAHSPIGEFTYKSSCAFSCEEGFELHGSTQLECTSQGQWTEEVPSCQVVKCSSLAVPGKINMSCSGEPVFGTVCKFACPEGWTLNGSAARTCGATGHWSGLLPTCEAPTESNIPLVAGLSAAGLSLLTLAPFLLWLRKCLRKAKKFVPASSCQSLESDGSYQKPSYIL
Sequence of Retinoic acid receptor RXR-alpha (Homo sapiens) (P19793 whole entry, looked up, the tested form may be a part): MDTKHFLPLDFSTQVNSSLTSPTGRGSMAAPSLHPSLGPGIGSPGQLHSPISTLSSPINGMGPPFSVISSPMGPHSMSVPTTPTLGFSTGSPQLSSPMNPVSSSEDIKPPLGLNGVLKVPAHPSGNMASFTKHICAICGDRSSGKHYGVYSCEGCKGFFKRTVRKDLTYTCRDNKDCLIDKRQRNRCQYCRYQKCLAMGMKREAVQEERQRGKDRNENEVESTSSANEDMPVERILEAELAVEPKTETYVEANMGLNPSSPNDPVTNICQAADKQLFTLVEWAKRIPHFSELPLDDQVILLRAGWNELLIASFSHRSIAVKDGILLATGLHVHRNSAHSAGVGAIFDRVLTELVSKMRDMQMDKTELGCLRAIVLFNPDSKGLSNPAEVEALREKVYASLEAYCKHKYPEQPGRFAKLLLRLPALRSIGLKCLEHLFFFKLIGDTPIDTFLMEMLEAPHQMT
Sequence of human Thyroid Receptor alpha (THRa1), THRA (gene 7067) (P10827 whole entry, looked up, the tested form may be a part): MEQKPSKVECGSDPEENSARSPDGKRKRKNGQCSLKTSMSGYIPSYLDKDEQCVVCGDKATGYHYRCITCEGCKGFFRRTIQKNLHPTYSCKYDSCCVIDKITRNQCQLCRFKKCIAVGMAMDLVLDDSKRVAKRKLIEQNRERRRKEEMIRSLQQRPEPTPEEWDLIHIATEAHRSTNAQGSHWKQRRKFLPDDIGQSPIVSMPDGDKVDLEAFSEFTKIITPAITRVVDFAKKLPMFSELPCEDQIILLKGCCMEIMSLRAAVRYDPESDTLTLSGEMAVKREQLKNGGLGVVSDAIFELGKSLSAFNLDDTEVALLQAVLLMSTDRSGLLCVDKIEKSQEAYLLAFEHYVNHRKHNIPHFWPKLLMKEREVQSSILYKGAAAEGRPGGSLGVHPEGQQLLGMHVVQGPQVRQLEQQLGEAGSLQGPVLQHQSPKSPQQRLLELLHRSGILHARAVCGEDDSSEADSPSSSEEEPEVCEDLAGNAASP

Turning to `CC(=O)c1ccc(-c2ccccc2)cc1`, the compound was classed as inactive in [1], in [2], in test [3], in test [4] and in test [5].

Take `CNC(=O)Oc1ccc(N(C)C)c(C)c1`: the result in test [2] and in test [3] was inactive.

As for `O=C(O)CF`, the compound was called inactive in [1], in test [2], in test [3] and in [5].

Take `CCOC(=O)c1ccccc1N`: the outcome in test [1], in test [4] and in test [5] was inactive.

For the compound `NC(=O)C(F)(F)C(F)(F)F`, the call in test [1], in test [2], in [4], in test [6], in test [7] and in test [8] was inactive. Besides, the result in [9], in test [10], in test [11], in test [12], in test [5] and in test [13] was inactive. For the same compound, the outcome in test [14], in test [15], in test [16], in [17] and in test [18] was inactive.

Consider `Cn1[nH]nnc1=S`, for which, in [2], the result was inactive.

Regarding `Nc1cc2c3c(c1)C(c1ccccc1)=N[C@@H](NC(=O)c1cccnc1)C(=O)N3CC2`, the outcome in test [1], in [2], in test [3], in [6], in test [7] and in [8] was inactive. The outcome in test [10], in test [11], in test [12], in test [5], in [13] and in [14] was inactive. For the same compound, the result in test [19], in test [15], in [16], in test [17] and in test [18] was inactive.

Turning to `Nc1ccc(Cl)cc1`, the compound was classed as inactive in test [1], in test [2], in [3], in [4], in test [6] and in [7]. Further, the outcome in test [8], in [10], in [11], in test [12], in [14] and in test [19] was inactive. Also, the outcome in [15], in [16], in test [17] and in test [18] was inactive.

Regarding `CC(O)C#N` (centres undefined), the call in test [1], in test [2], in [4] and in test [5] was inactive.

For `CC(=O)CCc1ccc2c(c1)OCO2`, the outcome in test [2] and in test [3] was inactive.

For `CCOc1ccc(C(C)(C)COCc2cccc(Oc3ccccc3)c2)cc1`, the compound was called inactive in test [2], in [3], in test [4], in [6], in test [7] and in test [8]. Besides, the result in test [10], in [11], in [12], in [5], in test [14] and in [19] was inactive. In addition, the outcome in test [15], in test [16], in [17] and in test [18] was inactive.

Turning to `Cc1ccc2c(c1N)C(=O)c1ccccc1C2=O`, the call in test [2], in test [3], in test [4], in test [6], in test [7] and in test [8] was inactive. Besides, the outcome in test [9], in test [11], in test [12], in [14], in test [15] and in test [16] was inactive. Moreover, the result in [17] and in test [18] was inactive. For the same compound, the figures for the half-maximal activity concentration (AC50) in [10] and in test [19] were 15 µM (active) and 13.6 µM (active), respectively.

Turning to `N#Cc1ccc(O)cc1`, the call in test [1], in [2], in test [3], in test [4] and in [5] was inactive.

Consider `CC1=C(C(=O)Nc2ccccc2)S(=O)(=O)CCO1`, for which, in test [2], the call was inactive.
